This passage reports outcome and AC50 results from PubChem BioAssay (EPA / NIEHS).

Read-out in test [1]: matrix metalloproteinase-1 (MMP1), MMP1 (gene 4312)
The test can be described thus: LTEA_HepaRG_MMP1: Life Technologies and Expression Analysis (LTEA) Assay for matrix metalloproteinase-1 (MMP1) using HepaRG (AID 2283658; active means hit-call score of the fitted dose curve at least 0.9, where 1 is the maximum; inactive means score below 0.9). As to conditions: mRNA level, 48 h; actives raise or lower the signal. In outline:
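HepaRG, ~100,000 cells/well, 48 h pre-culture; serum-free induction medium; test chemical 8 conc (max 100 uM, half-log), duplicate, 48 h; 0.5% DMSO; qRT-PCR MMP1, housekeeping-normalized; gain/loss fit vs DMSO.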

Test [2] in a line: Tanguay_ZF_120hpf_TR_legacy: (Legacy) Oregon State University Tanguay Lab 120 Hour Post-fertilization zebrafish Assay for Touch Response (AID 2283667). Put shortly: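 Readout is presence or absence of touch response in 120 hpf zebrafish larvae, assessed by brightfield observation after continuous static exposure at 28C. Final vehicle was 0.64% (vol/vol) DMSO.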
Read-out in test [3]: Cytochrome P450 (CYP24A1_1), CYP24A1 (gene 1591)
The test can be described thus: LTEA_HepaRG_CYP24A1_1: Life Technologies and Expression Analysis (LTEA) Assay for Cytochrome P450 (CYP24A1_1) using HepaRG (AID 2283671; active means hit-call score of the fitted dose curve at least 0.9, where 1 is the maximum; inactive means score below 0.9). As to conditions: mRNA level, 48 h; actives raise or lower the signal. In outline:
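Cultures of human HepaRG were treated in duplicate for 48 h (0.5% DMSO vehicle, highest dose 100 uM). CYP24A1 mRNA by qRT-PCR, normalized to ACTB, GAPDH, POLR2A.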

Test [4] in a line: CCTE_Padilla_ZF_144hpf_TERATOSCORE: (Legacy) CCTE's 144 Hour Post-fertilization zebrafish Assay Teratoscore, Padilla Lab (AID 2283679; active means hit-call score of the fitted dose curve at least 0.9, where 1 is the maximum; inactive means score below 0.9;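 on AC50: zebrafish embryos with chorions exposed by immersion from 6-8 hpf to 5 dpf with daily renewal; teratogenicity score from eye scoring of death hatching and malformations at 144 hpf; higher score means more developmental defects relative to DMSO baseline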). In outline: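 Larvae scored by eye at 144 hpf for death, hatching and malformations after a day in clean Hanks'. Before that, daily-renewed exposure at 80 uM (0.4% DMSO, 26C) from roughly 6-8 hpf through 5 dpf, 4 embryos per chemical.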
Test [5] is described as follows: Tanguay_ZF_120hpf_ActivityScore_legacy: (Legacy) Oregon State University Tanguay Lab 120 Hour Post-fertilization zebrafish Assay Score for Activity (AID 2283742).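 On AC50: dechorionated Tropical 5D wild-type zebrafish embryos held singly per well; static exposure from 6 hpf until 120 hpf at 28 °C.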 In outline: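 In this whole-embryo screen, dechorionated zebrafish were exposed from 6 hpf until 120 hpf at 28C under a 0.64% DMSO vehicle. Developmental malformations and death were recorded by brightfield microscopy as binary endpoints.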

For test [6], the system named is Thyroperoxidase (TPO), gene 54314. The test can be described thus: CCTE_Simmons_AUR_rTPO: CCTE's Amplex UltraRed Assay for Thyroperoxidase (TPO) Inhibition, Simmons Lab (AID 2283662).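 On AC50: potency for loss of signal meaning inhibition of peroxidase activity.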 Put shortly:
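Rat thyroid microsomal TPO + 25 uM AUR in 200 mM K phosphate; cpd 5 nM–87.5 uM [final], 8 conc, 0.5% DMSO; 300 uM H2O2 starts rxn; 37C dark 30 min; endpoint FI 544/590 nm; n=3.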

The nature of test [7]: CCTE_Simmons_CellTiterGLO_HEK293T: Viability Assessment in CCTE's Assays for Thyroperoxidase (TPO) Inhibition, Simmons Lab (AID 2283665).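 On AC50: cells exposed to compound for 24 h before readout; actives reduce ATP signal below DMSO vehicle meaning cytotoxicity.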 In outline: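 Luminescent ATP readout (CellTiter-Glo, 20 min at room temperature) after 24 hr exposure of HEK293T cells to 5 nM–87.5 uM final compound; signal loss relative to DMSO vehicle indicated cytotoxicity; dichlone titrated as positive control.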

A short description of test [8]: CEETOX_H295R_MTT_cell_viability: Viability Assessment in the CeeTox HT-H295R MTT Assay (AID 2283718; active means hit-call score of the fitted dose curve at least 0.9, where 1 is the maximum; inactive means score below 0.9). Put shortly:
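H295R cells prestimulated 48 h with 10 uM forskolin, then exposed 48 h to test chemical (0.1% DMSO final). Viability by MTT (0.5 mg/ml, 4 h, 37 C), absorbance 570/650 nm; percent change versus DMSO, bidirectional fit.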

A short description of test [9]: STM_H9_OrnithineISnorm_perc: Stemina devTOX quickPredict H9 human embryonic stem cell (hESC)-based Assay for Ornithine (ORN) Metabolite Biomarker, Normalized (AID 2283712; active means hit-call score of the fitted dose curve at least 0.9, where 1 is the maximum; inactive means score below 0.9;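 further: ornithine released into spent medium during last day measured by mass spectrometry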). In outline: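 UPLC-HRMS readout: endogenous ornithine EIC area / 13C-ORN internal standard, then % of 0.1% DMSO median. H9 hESCs (pluripotent), 72h exposure, re-dosed with fresh media q24h; last 24-h spent media, deproteinized in 40% acetonitrile.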

Test [10] is described as follows: STM_H9_CystineISnorm_perc: Stemina devTOX quickPredict H9 human embryonic stem cell (hESC)-based Assay for Cystine (CYSS) Metabolite Biomarker, Normalized (AID 2283713; active means hit-call score of the fitted dose curve at least 0.9, where 1 is the maximum; inactive means score below 0.9). Put shortly: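 UPLC-HRMS read-out: endogenous cystine peak area in spent medium, normalized to isotope-labeled internal standard and to median of 0.1% DMSO controls. Pluripotent H9 cells, 72h exposure, daily medium/compound replenishment; medium from last 24h sampled.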

A short description of test [11]: STM_H9_OrnCyssISnorm_ratio: Stemina devTOX quickPredict H9 human embryonic stem cell (hESC)-based Assay for Ornithine (ORN):Cystine (CYSS) Ratio (AID 2283714). Put shortly: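 H9 hESC, 72h, q24h re-dose; last-day media → acetonitrile deproteinization → UPLC-HRMS. ORN:CYSS ratio from isotope-normalized EIC areas, vs 0.1% DMSO; MTX references on each plate.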
For test [12], the system named is Thyroperoxidase (TPO), gene 445522. Description: CCTE_Simmons_GUA_TPO: CCTE's Guaiacol Assay for Thyroperoxidase (TPO) Inhibition, Simmons Lab (AID 2283750). In outline: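 Porcine thyroid microsomes (25 ug) in 200mM potassium phosphate, preincubated 30 s at 37C with compound (8 concentrations, 5 nM–87.5 uM) and 35mM guaiacol; 1mM H2O2 starts reaction. Absorbance change at 450nm over first 80 s; loss of signal versus DMSO, three replicates.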

Test [13] can be described thus: ArunA_CellTiter_hNC: Viability Assessment in the ArunA Biomedical's Oris Neural Crest (hNC) Cell Migration Assay (AID 2283752). Put shortly:
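hNC cells (H9 ESC-derived), 60,000/well, Matrigel, LIF + bFGF medium; 16 h 37C attachment; 72 h compound in test medium; CellTiter Aqueous One read-out; loss-of-signal vs DMSO baseline.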

The nature of test [14]: ArunA_CellTiter_hNP: Viability Assessment in the ArunA Biomedical's Oris Neural Crest (hNC) Cell Migration Assay (AID 2283753). In outline: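 Viability read with CellTiter 96 Aqueous One after 72 h chemical exposure of human hNP1 neuroprogenitors, which were plated on Matrigel in LIF/bFGF medium 16 h beforehand. Endpoint fitted in positive direction relative to DMSO.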
The nature of test [15]: ArunA_Migration_hNP: ArunA Biomedical's Oris Neuroprogenitor (hNP) Cell Migration Assay (AID 2283754). Put shortly:
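Readout is calcein-AM fluorescence (ex494/em517) of cells migrating into the detection zone, relative to DMSO. hNP1 cells (H9-derived) grown on Matrigel behind stoppers 16 h, then stoppers pulled and chemical applied 72 h; cytochalasin D as control.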

The nature of test [16]: ArunA_Migration_hNC: ArunA Biomedical's Oris Neural Crest (hNC) Cell Migration Assay (AID 2283755). Put shortly:
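Calcein-AM fluorescence (ex494 nm/em 517 nm) in the stopper-defined detection zone quantifies migration of hNC cells after 72 h chemical exposure; 60,000 cells/well plated on Matrigel with LIF and bFGF, 16 h pre-incubation. DMSO baseline.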

Test [17] can be described thus: ArunA_NOG_NucleusCount: ArunA Biomedical's Neurite Outgrowth (NOG) Assay for Nucleus Count (AID 2283756). In outline: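 Viable neuron count, from Hoechst nuclei passing size and intensity gates, imaged at 20x on differentiated H9-derived human neurons. Exposure lasted 48 h from seeding; activity was scored relative to DMSO.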
A short description of test [18]: ArunA_NOG_NeuriteLength: ArunA Biomedical's Neurite Outgrowth (NOG) Assay for Neurite Length (AID 2283757). Put shortly:
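Total neurite length per neuron, from traced βIII-tubulin-labelled processes longer than 10 um on viable Hoechst-gated cells, was scored as decrease from DMSO. Cells were hESC (H9)-derived neurons given 48 h chemical exposure immediately after seeding.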

Test [19] in a line: ArunA_NOG_NeuritesPerNeuron: ArunA Biomedical's Neurite Outgrowth (NOG) Assay for Neurites Per Neuron (AID 2283758). Put shortly:
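Differentiated human H9-derived neurons exposed to chemicals for 48 h from seeding, then stained with Hoechst and βIII-tubulin/DyLight 488. Automated imaging counted neurites (processes >10 um) per valid neuron; loss of signal versus DMSO scored.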

Results filed as inconclusive are left out. Active and inactive are the calls of the source. How the source made its calls, unless noted: active means hit-call score of the fitted dose curve at least 0.9, where 1 is the maximum; inconclusive means response in the unintended direction; inactive means score below 0.9.

On to `ClC1=C(Cl)C2(Cl)C3C(Cl)C=CC3C1(Cl)C2(Cl)Cl` (configuration not stated), for which the result in test [1], in test [2], in [3] and in test [5] was inactive. In addition, the AC50 in [4] is 3.23 µM (active).

Regarding `C=CCc1ccc2c(c1)OCO2`, the AC50 in [6] is 36.4 µM (active); in test [7], 66.7 µM (active). Also, the call in test [2], in test [8] and in test [5] was inactive.

On to `Cc1ccc(N)c(N)c1`, for which the AC50 was 1.68 µM (active) in [6]; 80.4 µM (active) in test [4]; 18.9 µM (active) in test [9]; 23.4 µM (active) in test [10]; 22.7 µM (active) in test [11]. Further, the result in test [7], in [2], in test [8] and in test [5] was inactive.

Regarding `COP(=S)(OC)SCN1C(=O)c2ccccc2C1=O`, the results for the AC50 in test [6], in test [7] and in [4] were 12.9 µM (active), 43.8 µM (active) and 52.6 µM (active), respectively. For the same compound, the call in test [2], in [8], in test [5] and in test [12] was inactive.

Consider `C[C@]12C=CC3=C4CCC(=O)C=C4CC[C@H]3[C@@H]1CC[C@@H]2O`, for which the compound was called inactive in test [1], in test [2], in test [3] and in test [8]. Moreover, the AC50 in test [6] is 7.23 µM (active); in [7], 6.42 µM (active); in [4] it was 31 µM (active); in [5], 118 µM (active).

Regarding `O=[N+]([O-])C(Br)(CO)CO`, the call in [1], in test [2], in test [3] and in test [5] was inactive.

`CCOC(=O)[C@]1(c2ccccc2)Oc2ccccc2[C@@H]1N`: the AC50 in [6] was 12.6 µM (active); in test [7] it was 36.6 µM (active); in test [4] it was 4.92 µM (active). For the same compound, the outcome in [2], in [8] and in test [5] was inactive.

As for `Cc1ccc(N=C=O)cc1N=C=O`, in [6], the concentration at half-maximal activity (AC50) was 16.9 µM (active). Also, the call in test [7], in test [2], in [8] and in test [5] was inactive.

In the case of `C1=Cc2cccc3cccc1c23`, the call in [1], in test [2], in test [3] and in test [5] was inactive.

For `Cc1ccc([N+](=O)[O-])cc1`, the compound was classed as inactive in test [1], in test [2], in [3] and in test [5].

On to `CCC(C)c1ccc(O)cc1` (configuration not stated), for which the AC50 in [6] was 2.88 µM (active); in test [7], 43.8 µM (active); in [4], 60.3 µM (active). For the same compound, the compound was classed as inactive in test [2], in test [8] and in test [5].

Consider `CN(C)c1ccc(C(=O)c2ccc(N(C)C)cc2)cc1`, for which the AC50 is 8.94 µM (active) in test [6]; 43.8 µM (active) in test [7]; 43.3 µM (active) in [2]; 0.544 µM (active) in test [4]; 32.1 µM (active) in [5].

Take `CCCCOC(=O)c1ccccc1C(=O)OCc1ccccc1`: the result in test [6], in [2], in test [9], in [8] and in test [5] was inactive. The AC50 in [7] is 8.68 µM (active); in [4], 1.55 µM (active); in [10] it was 32.6 µM (active); in test [11], 34.6 µM (active).

As to `Oc1ccc2ccc3cccc4ccc1c2c34`, the concentration at half-maximal activity (AC50) in test [6] is 10.9 µM (active); in test [7], 10.8 µM (active); in test [2], 44.1 µM (active); in [4] it was 15.2 µM (active); in [5], 47.4 µM (active); in test [13], 14.7 µM (active). The results for the AC50 in [14], in [15] and in test [16] were 25.8 µM (active), 50 µM (active) and 13.9 µM (active), respectively. Further, the result in test [9], in test [10], in [11], in [8], in test [17] and in test [18] was inactive. Also, in [19], the compound was called inactive.

For `CCC12COCN1COC2`, the outcome in test [2], in [4] and in [5] was inactive.

Turning to `CN(C)c1ccccc1`, the concentration at half-maximal activity (AC50) in test [6] is 22.7 µM (active); in test [12] it was 23.7 µM (active). Besides, the compound was classed as inactive in [2] and in test [5].

As for `O=C(Nc1ccccc1)c1ccccc1I`, the outcome in test [2] and in [8] was inactive. Besides, the AC50 was 5.47 µM (active) in [4] and 11.6 µM (active) in [5].

For the compound `N#CC(Br)Br`, the compound was classed as inactive in test [2], in [4] and in [5].
